HTT aggregate: qHTS Multiplex Assay to Identify Dual Action Probes in a Cell Model of Huntington: Aggregate Formation (GFP); AID 1688, 2009; hit rate 1.1% among 220,000; Potency, µM (titrated, usually from 46.1 µM), for inactives: top-dose activity change, negative = inhibition, most hits filed as inhibitors; PC12 HttQ103-GFP aggregates, Acumen cytometry, 40 h; active means well fitted curve in the direction sought with a large enough effect; inconclusive means small, poorly fitted or top-dose-only effect, or another doubt; inactive means no such curve, though single readings can be large; an effect the other way counts as inactive or inconclusive; further: on the % scale 0 is the no-effect control and ±100 the full control effect; nearly all actives have a fitted effect of over 60% in size
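Aggregates are detected as GFP objects 1–25 µm with signal 6 STDEV over background in lysates of induced PC12 cells. These carry Huntingtin exon 1 with 103 glutamines fused to GFP under an ecdysone promoter; compounds titrated.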
HTT cytoprotect: qHTS Multiplex Assay to Identify Dual Action Probes in a Cell Model of Huntington: Cytoprotection (ATP); PC12 HTT-Q103 induced, cytoprotection, ATP luminescence, 40 h; Potency, µM (highest dose often 56.4 µM), without a hit: cytoprotection (ATP increase), most hits filed as activators; hit rate 0.14% among 230,000; active means well fitted curve in the direction sought with a large enough effect; inconclusive means small, poorly fitted or top-dose-only effect, or another doubt; inactive means no such curve, though single readings can be large; an effect the other way counts as inactive or inconclusive; further: % of control where 0% means no effect; nearly all actives have a fitted effect of over 45% in size
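Compounds added alongside 100 nM tebufenozide, which induces toxic Q103 huntingtin exon 1-GFP in stable PC12 cells; surviving cells quantified by luminescent ATP measurement. Medium: phenol red-free DMEM, 5% equine and 5% calf serum.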
ALDH1A1 block: qHTS Assay for Inhibitors of Aldehyde Dehydrogenase 1 (ALDH1A1). hit rate 7.3% among 220,000. Purified ALDH1A1, NADH fluorescence, propionaldehyde substrate. Aldehyde dehydrogenase 1A1 (Homo sapiens), P00352. Potency, µM (top dose mostly 75.3 µM), for the others: top-dose activity, negative = inhibition, usual class: inhibitors. AID 1030, 2008;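 further: plate controls were no enzyme wells and a reference inhibitor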
HPGD inh: qHTS Assay for Inhibitors of HPGD (15-Hydroxyprostaglandin Dehydrogenase) | hit rate 4.3% among 150,000 | 15-hydroxyprostaglandin dehydrogenase [NAD(+)] (Homo sapiens), P15428 | AID 894, 2007 | purified HPGD, NADH fluorescence kinetic, PGE2 substrate | Potency, µM, for the others: at the top dose activity change, negative = inhibition, usual class: inhibitors; further: on the % scale 0 is the no-effect control and ±100 the full control effect
Target sequence (P15428 whole entry, looked up): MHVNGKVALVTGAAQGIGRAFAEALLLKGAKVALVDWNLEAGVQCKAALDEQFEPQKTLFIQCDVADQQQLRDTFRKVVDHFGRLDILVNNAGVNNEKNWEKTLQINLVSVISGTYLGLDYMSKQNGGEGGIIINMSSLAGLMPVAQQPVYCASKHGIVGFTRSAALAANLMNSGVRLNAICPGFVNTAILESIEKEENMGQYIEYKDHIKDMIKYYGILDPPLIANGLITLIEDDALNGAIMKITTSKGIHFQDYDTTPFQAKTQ
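NADH formation kinetics: reaction with 30 uM PGE2 and 1 mM NAD+ (final), 20 nM enzyme, Tris-HCl pH 8 with Tween 20, after 15 min compound preincubation at room temperature. Fluorescence change, last versus first of five reads.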
LMNA splice mod: qHTS Assay for Modulators of Lamin A Splicing. Potency, µM (titrated, usually from 46.1 µM), for inactives: at the highest dose ratio change, negative = inhibition, hits mostly inhibitors. hit rate 0.01% among 200,000. HeLa LMNA splicing GFP/RFP minigene ratio, 48 h. AID 1487, 2009; active means well fitted inhibition curve with a large enough effect in the signal ratio, with a control signal flat, not every such curve was filed as active; inconclusive means small, poorly fitted or top-dose-only effect, or effect the other way, or a change in a side signal; the % refers to the signal ratio; further: on the % scale 0 is the no-effect control and ±100 the full control effect
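S3 HeLa stable clones carrying a lamin A-EGFP splicing minigene plus DsRed2 were seeded at 600 cells/well in Opti-MEM with 2% FBS, pin-dosed and incubated 48 h at 37°C. Acumen cytometry (488 nm) gave the GFP/RFP total-intensity ratio.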
* hit, by the source's call; ? = inconclusive; . = not tested or not shown; [ ] = remark or other dose. Most compounds without a hit are left out; they make up all but 8.8% or so of the library. Unless noted, the call rests on the fitted dose curve; in most records, active means well fitted inhibition curve with a large enough effect (not every such curve was filed as active); inconclusive means small, poorly fitted or top-dose-only effect, or another doubt; inactive means no such curve, though single readings can be large or run the other way. Potency means the concentration at half of the fitted maximal effect.

SMILES	HTT aggregate	HTT cytoprotect	ALDH1A1 block	HPGD inh	LMNA splice mod
Cc1nc([N+](=O)[O-])c(Br)n1CC(=O)c1ccc(F)cc1	28µM*	-248%	-3%	.	?
COc1cccc(Nc2sc(C(=O)c3ccc(F)cc3)c(N)c2C(=O)NCc2ccc(C)cc2)c1	.	.	.	.	-9%[46 µM]
CCOC(=O)C1CCCN(S(=O)(=O)c2ccc(OC)cc2)C1 (stereo not given)	20%	-8%	3.2µM*	-5%	1%
COc1ccc(NC(=S)N2CCN(c3ccccn3)CC2)cc1OC	13%	1%[10 µM]	25µM*	.	?
COc1ccc(/C=C/C(=O)c2cc(O)ccc2O)cc1	.	5µM*	?	?	.
O=C(O)c1ccncc1.O=C(O)c1ccncc1.[Cl][Pt]([Cl])([Cl])[Cl]	.	-12%[10 µM]	2.2µM*	4µM*	.
Nc1nc(SCc2nc3sc4c(c3c(=O)[nH]2)CCCC4)n[nH]1	-11%	-6%[10 µM]	?	-9%	?
O=C(NCCc1ccc(Cl)cc1)C1CCN(S(=O)(=O)N2CCCC2)CC1	-8%	24%	3.2µM*	-5%	8%
Cc1cc(Nc2ccc3c(c2)OCCO3)c2cc(Cl)ccc2n1	?	25%[10 µM]	-1%	-7%	?
CSc1nnnn1-c1c(C)cccc1C	-7%[9.22 µM]	-5%[10 µM]	.	.	.
COc1cc(NC(=S)N2CCN(C(=O)C3CCCO3)CC2)c(OC)cc1Cl (stereo not given)	-5%	-7%[10 µM]	-2%	-15%	3%
O=C(c1coc2ccc(O)cc12)C1CC1	0%	8%	2.8µM*	-14%	18%
CCC(C)(C)NC(=O)Cc1ccc(C)cc1	10%[9.22 µM]	-5%	-6%	14µM*	8%
Cc1onc(-c2ccccc2Cl)c1C(=O)Nc1nnc(-c2ccc(Br)cc2)s1	?	-5%[10 µM]	?	?	?
Cc1ccc(-c2nc3sc(C(N)=O)c(N)c3c3c2CCCC3)cc1	14%	-67%[10 µM]	1%	?	-5%
CC1=C[N+](=O)c2ccccc2[N+]1=O	.	5%[10 µM]	14%[13.5 µM]	-1%	.
CCC/C=C/C1C(=O)C2OC2C2(OCC(CC)(CC)CO2)C1CO (stereo not given)	.	-11%[10 µM]	6%[13.5 µM]	.	.
Cn1c(-c2sccc2OCc2ccc(Cl)cc2Cl)n[nH]c1=S	-8%	-2%[10 µM]	32µM*	.	9%[46 µM]
COCCNC(=O)CN1C(=O)CCn2nc(-c3cn(C)c4ccccc34)cc21	.	.	.	.	5%[46 µM]
N#C/C(=C\Nc1ccccc1O)c1nc2ccccc2o1	5.6µM*	-27%[10 µM]	?	-29%	?
Cc1ccc(C)n1-c1ccc(C(=O)NN)s1	20%	15%[10 µM]	14µM*	.	-11%[46 µM]
O=C(CNC(=S)NC(=O)c1ccc(Br)o1)c1ccccc1	-3%	30%[0.074 µM]	1%	2%	?
Cn1c(N)c(C(=O)COC(=O)c2ccc(Cl)c(S(=O)(=O)N3CCCCC3)c2)c(=O)n(C)c1=O	1%	9%[0.074 µM]	9%	16µM*	-9%
CCOc1ccccc1NC(=O)c1ccc([N+](=O)[O-])cc1	-7%[9.22 µM]	-24%[10 µM]	12%	.	.
CC(=O)N1c2ccc(S(=O)(=O)N3CCN(c4ccc(C)cc4C)CC3)cc2CC1C (stereo not given)	.	.	.	.	10%[46 µM]
SMILES	HTT aggregate	HTT cytoprotect	ALDH1A1 block	HPGD inh	LMNA splice mod
Cc1ccc(COc2ccsc2-c2n[nH]c(=S)n2C)cc1	12%	-2%	20µM*	?	9%
COc1ccc(NC(=O)N2CC[C@@]3(CCCN(C(=O)c4ccc(OC)cc4)C3)C2)cc1	.	13%	-9%	4%	.
Cc1ccccc1OCC(=O)Nc1ccc2nc(SCC(=O)N(C)c3ccccc3)sc2c1	.	.	.	.	4%[46 µM]
CC(C)(C)OC(=O)N1CCC[C@H]1C(O)(c1ccccc1)c1ccccc1	.	-6%	9%	0%	.
O=C1/C(=C/c2ccco2)Cc2ccccc21	-1%	-7%[10 µM]	?	?	-9%
Oc1ccc2ccccc2c1C=Nc1ccc(N2CCOCC2)cc1	?	15%	4.5µM*	20µM*	-7%
